# Bioassay records as filed in PubChem.
# In the library only some 7.3% were active in any assay of this set; here they are far more common.
# FMDV antiviral – foot and mouth disease virus antiviral activity. FMDV antiviral cell-based qHTS. Potency, µM (highest dose often 57.9 µM), hits mostly inhibitors. 410,000 tested, 1.2% active. AID 1159524; calls by dose curve; tested in HEK293T cells; also: read-out not given here; nearly all actives have a fitted effect of over 45% in size
# HCV inh – blocks hepatitis C virus; Huh7.5.1 HCVcc-Cre infection, luciferase reporter, 44 h; Potency, µM (doses to about 41.8 µM), hits mostly inhibitors; 340,000 tested, 3.4% active; active = well fitted inhibition curve with a large enough effect; inconclusive = small, poorly fitted or top-dose-only effect, or another doubt; inactive = no such curve, though single readings can be large or run the other way
#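 After 44 h co-culture of compound, cells and HCVcc-Cre (~0.5 moi), substrate is added for 15 min at room temperature and luciferase measured over 15 sec. Cells were seeded at 1,000/well and pre-cultured 4 h.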
# HCMV antiviral – blocks human cytomegalovirus replication. HFF cells, HCMV-luciferase reporter, 72 h; active compounds read low. activity change, negative = inhibition, % at 57.5 µM. 410,000 tested, 4.5% active. AID 1259415; in the data active = activity change below about -60%; inconclusive = no clear call, values can overlap the other calls; inactive = above about -39%
#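 Screen run at 2 compound doses on HFFs infected with reporter HCMV, MOI 1 PFU/cell. Luciferase activity from cell lysates at 72 h post infection gave inhibition relative to buffer-only and Salinomycin wells.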
# Vaccinia mCherry – vaccinia inhibition (mCherry reporter); Vaccinia virus mCherry reporter infection, fluorescence; Potency, µM (top dose mostly 36.5 µM), most hits filed as inhibitors; 310,000 tested, 0.63% active; AID 720579; calls by dose curve; tested in A549 cells; also: nearly all actives have a fitted effect of over 35% in size
# Vaccinia Venus – inhibitors of vaccinia virus (Venus reporter); Vaccinia virus Venus reporter expression, fluorescence; Potency, µM (series often up to 36.5 µM), most hits filed as inhibitors; AID 720580; 330,000 tested, 0.46% active; calls by dose curve; tested in A549 cells; also: nearly all actives have a fitted effect of over 30% in size
# Numbers stand for hits; – = inactive; ? = inconclusive; · = not tested or not shown; ! = repeats disagree; [ ] = another dose, or the depositor's remark.
SMILES,FMDV antiviral,HCV inh,HCMV antiviral,Vaccinia mCherry,Vaccinia Venus
CC(C)N1CCN(Cc2cc3ccccc3[nH]2)CC1CCO (configuration not stated),–,–,–,–,–
COc1ccc(CC(=O)Nc2ccc(-c3nnc(-c4ccccc4)o3)cc2)cc1OC,–,–,–,–,–
COCC(=O)Nc1cc(C(=O)N2CCc3sccc3C2)c2c(c1)nc(-c1ccncc1)n2C,–,·,·,–,–
Cc1[nH]nc2c1C1(C(=O)N(Cc3ccc(Cl)cc3)c3ccccc31)C(C#N)=C(N)O2 (configuration not stated),·,–,-70,–,–
COc1ccc(-c2c(C#N)c(N)nc3c2CCc2ccccc2-3)cc1OC,16µM,11µM,–,·,·
CC(C)C(=O)N=c1sc2cc(F)cc(F)c2n1C,–,–,?,–,–
O=C(CSc1nnc(-c2c[nH]c3ccccc23)o1)N1c2ccccc2CCc2ccccc21,·,7.94µM,-88.9,?,?
Cc1ccc(N(C(=O)c2cccc(C)c2)S(=O)(=O)c2ccc(Cl)cc2)cc1,–,·,–,–,–
c1coc(CNc2ncnc3c2[nH]c2ccccc23)c1,·,·,·,–,?
C=C(C)COc1ccc(-c2n[nH]c(C)c2-c2ccc(OC)cc2)c(O)c1,25µM,?,-106,·,10µM
CCNC(=O)c1c(NC(=O)c2nc(S(=O)(=O)CC)ncc2Cl)sc2c1CCCC2,?,·,-101,–[7.34 µM],–[7.34 µM]
CCc1cccc(NC(=O)c2cc(S(=O)(=O)N(C)C)ccc2N2CCCC2)c1,–,–,–,–,–
CCCCCNC(=O)C(c1ccc(C(F)(F)F)cc1)n1c(=O)c(-c2ccco2)nc2ccccc21 (configuration not stated),–,·,–,–,–
CCOc1ccc2c(c1)C(c1cccs1)=NNC(c1cccnc1)=N2,–,–,-71,–,–
O=C(Nc1ccccc1[N+](=O)[O-])c1cncc(Br)c1,–,–,-73.9,·,·
CCCCNC(=O)c1ccc(NC(=O)C2CCCO2)cc1 (configuration not stated),–,–,-89.6,·,·
CS(=O)(=O)c1ncc(Cl)c(C(=O)N2CCN(c3cccc(Cl)c3)CC2)n1,17.8µM,·,-100.7,–[7.34 µM],–[7.34 µM]
COC(=O)c1ccc2nc(NC(=O)C(C)(C)C)sc2c1,14µM,?,-63,–,–
CCCCn1nnnc1C1(C)CCC(=O)N1CCOC (configuration not stated),–,·,–,–,?
O=C(C[n+]1ccccc1)Nc1ccccc1[N+](=O)[O-],–,–,–,–,–
CCCn1c(SCC(=O)NC2CCCCC2)nnc1-c1ccco1,–,–,–,–,–
CC(C)Cc1nc(SCC(=O)N2CCOCC2)c2c(=O)n(C)c(=O)n(C)c2n1,–,–,–,·,·
O=C1CCN(CCCc2ccccc2)CCN1[C@H](CO)Cc1ccccc1,–,–,?,–,?
CCn1nc(C)c(CNC(=O)c2cc(COc3ccc(C)nc3)on2)c1C,?,11.2µM,–,–,–
COc1ccc(N2CCN(C(=O)C3CCC(Cn4c(=S)[nH]c5ccccc5c4=O)CC3)CC2)cc1 (configuration not stated),–,1µM,-81,·,·
SMILES,FMDV antiviral,HCV inh,HCMV antiviral,Vaccinia mCherry,Vaccinia Venus
Cc1c(-c2nc(N)nc(Nc3ccc(F)cc3)n2)oc2ccccc12,–,10µM,–,·,?
Cc1[nH]c2ccc(C(=O)N3CCN(c4cccc(Cl)c4)CC3)cc2c1C,–,–,–,·,·
CCCCN(CCCC)CCCNC(=O)c1cc(-c2ccc(Cl)s2)nc2ccccc12,–,·,–,?,–
COc1cc(C(=O)Nc2nc(-c3ccc(C)cc3)cs2)ccc1OCC(=O)N1CCOCC1,22.4µM,11.2µM,–,·,·
COc1ccc(C)cc1S(=O)(=O)NC(C)c1cnn(-c2ccccn2)c1C (configuration not stated),–,?,–,–,–
CC1CCCN(S(=O)(=O)c2ccc(N3CCCCS3(=O)=O)cc2)C1 (configuration not stated),–,·,–,–,–
Cc1cccc(C(O)c2ncc(-c3ccc(Cl)cc3)[nH]2)c1C (configuration not stated),–,·,–,–,–
CC(OC(=O)Cc1c[nH]c2ccccc12)C(=O)NC1CCCCC1C (configuration not stated),–,–,–,·,·
Cc1ccccc1Nc1c(C)c(C)nc2ncnn12,?,11µM,?,–,–
COc1ccc(-n2nnc(-c3nsc(NC(=O)c4cccs4)n3)c2C)cc1OC,–,·,–,–,–
CCC(=O)Nc1cccc(-c2cnc3ccccc3n2)c1,–,?,–,·,·
O=c1nc(/C=C/c2ccccc2C(F)(F)F)cc(C(F)(F)F)[nH]1,–,–,–,·,·
COc1ccc(N/C(N)=N/c2nc(CSc3ccc(Cl)cc3)cc(=O)[nH]2)cc1,·,–,–,–,–
Cc1cc(N2CCOCC2)n2ncc(-c3ccccc3)c2n1,–,?,–,·,·
CCOc1ccc(C(=O)Nc2ccc(S(=O)(=O)N3CCCCC3c3cccnc3)cc2)cc1 (configuration not stated),32µM,·,-89,–,?
COc1ccc2c(C)cc(SCC(=O)Nc3cc(C(N)=O)cc(C(N)=O)c3)nc2c1,–,4µM,–,–,–
COc1ccc(NC(=O)CN(C)C(=O)CCCSc2nc3ccccc3[nH]2)cc1,–,–,–,–,–
COc1cc(=O)n2c(c1C(=O)NC(C)c1ccco1)CCN(C(=O)c1ccc(F)cc1Cl)CC2 (configuration not stated),–,·,·,–,–
CCc1cc(=O)oc2c3c(cc(OCC(=O)Nc4cccnc4)c12)OC(C)(C)CC3,–,10µM,–,–,–
COc1ccc(S(=O)(=O)Nc2ccc3c(c2)OCCO3)cc1Cl,–,11µM,–,?,–
COc1ccc(/C=N/NC(=O)c2cccnc2)cc1CSc1nc2ccccc2s1,35µM,–,?,?,–
CCc1nc(N)nc(N)c1-c1ccc(Cl)c([N+](=O)[O-])c1,?,?,-99,–,0.28µM
COc1ccc(-n2cc(-c3ccc4c(c3)OCO4)n(CC(=O)Nc3cccc(C)c3C)c2=O)c(OC)c1,?,·,-86,–,–
Cc1cccc(NC(=O)CSc2nc3ccccc3nc2N2CCC(C)CC2)c1,–,·,-88,?,–
CCCCN(C)CCNC(=O)CCn1nc(-c2ccc(C)cc2)ccc1=O,–,–,?,–,–
SMILES,FMDV antiviral,HCV inh,HCMV antiviral,Vaccinia mCherry,Vaccinia Venus
CN1OC[C@@H]2CN(Cc3ccc(Cl)cc3)[C@H](c3ccc(-n4ccnc4)cc3)C[C@@H]21,–,·,–,–,–
O=C(Nc1ccc(CN2CCOCC2)cc1)c1ccc(Cl)cc1,–,–,?,·,·
C[C@H](CO)N1C[C@H](C)[C@@H](CN(C)S(=O)(=O)c2ccc(C#N)cc2)OCc2cn(nn2)CCCC1=O,–,·,–,–,–
CCCCCCc1ccc(-c2ncc(N)cn2)cc1,–,5.62µM,–,·,·
CC(Sc1ncnc2sccc12)C(=O)Nc1ccc(S(N)(=O)=O)cc1 (configuration not stated),–,–,–,11µM,?
O=c1[nH]c(O)c(N=Nc2ccc3c(c2)OCCO3)c(=O)[nH]1,?,–,-82.1,–,–
CCN(CC)S(=O)(=O)c1ccc(C(=O)NCCc2cc3c(OC)ccc(OC)c3[nH]c2=O)cc1,?,?,–,–,–
O=C(Nc1ccc(Cl)cc1)Nc1nnc(CSCc2ccc(Cl)cc2)s1,?,5.01µM,-67.4,·,·
CCOC(=O)N1CCC(NC(=O)C2CCCN(S(=O)(=O)c3ccc4c(c3)oc(=O)n4C)C2)CC1 (configuration not stated),·,–,-63,–,–
O=C(/C=C/c1ccc(F)cc1)NCC1Cc2cccc(-c3ncccn3)c2O1 (configuration not stated),–,·,·,–,–
C=CCSc1nc(N)c(C(=O)Nc2ccccc2OC)cc1C(=O)Nc1ccccc1,–,–,–,–,–
CC(=O)NCCc1ccc(S(=O)(=O)Nc2ccc3c(c2)OCCO3)cc1,–,–,-64,–,–
CC(CCCC(C)(C)O)NC(=O)c1cc(COc2ccc3ncccc3c2)on1 (configuration not stated),?,5.6µM,-88,–,–
Cc1c(C(=O)N(C)Cc2nccs2)sc2ncnc(NCC3CCCO3)c12 (configuration not stated),–,·,·,–,–
CC(=O)N1CCSc2ccc(S(=O)(=O)NCCc3ccc(Cl)cc3)cc21,–,11µM,-60,–[7.34 µM],–[7.34 µM]
